Data on 99 compounds can be found in PubChem BioAssay AID1942 (Johns Hopkins Ion Channel Center, 2009).

Hit rate of the full screen: of about 2,400 compounds, about 580 (24%) were called active. These entries were drawn from the full list. Values without a mark were called inactive.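 Rule for the calls: active = activity change at or above the mean plus 3 SD of buffer wells without dofetilide, per plate; inactive = the rest.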

For this test, the target named is Potassium voltage-gated channel subfamily KQT member 2 (Rattus norvegicus) (UniProt O88943). As to the kind of experiment: rat KCNQ2 channel activation by compounds alone, confirmation, counter-screen for hERG block protector project, cell-based, CHO, FluxOR thallium flux (AID 1942).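 Note: normalized value minus buffer-control mean plus three SD of buffer wells.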 Particulars: CHO-KCNQ2 cells, FluxOR thallium flux fluorescence; at 10 µM; hits give high values. On the technique in general: A counterscreen serves to expose hits that act by an unwanted route or on another target.
Sequence of Potassium voltage-gated channel subfamily KQT member 2 (Rattus norvegicus) (O88943 whole entry, looked up): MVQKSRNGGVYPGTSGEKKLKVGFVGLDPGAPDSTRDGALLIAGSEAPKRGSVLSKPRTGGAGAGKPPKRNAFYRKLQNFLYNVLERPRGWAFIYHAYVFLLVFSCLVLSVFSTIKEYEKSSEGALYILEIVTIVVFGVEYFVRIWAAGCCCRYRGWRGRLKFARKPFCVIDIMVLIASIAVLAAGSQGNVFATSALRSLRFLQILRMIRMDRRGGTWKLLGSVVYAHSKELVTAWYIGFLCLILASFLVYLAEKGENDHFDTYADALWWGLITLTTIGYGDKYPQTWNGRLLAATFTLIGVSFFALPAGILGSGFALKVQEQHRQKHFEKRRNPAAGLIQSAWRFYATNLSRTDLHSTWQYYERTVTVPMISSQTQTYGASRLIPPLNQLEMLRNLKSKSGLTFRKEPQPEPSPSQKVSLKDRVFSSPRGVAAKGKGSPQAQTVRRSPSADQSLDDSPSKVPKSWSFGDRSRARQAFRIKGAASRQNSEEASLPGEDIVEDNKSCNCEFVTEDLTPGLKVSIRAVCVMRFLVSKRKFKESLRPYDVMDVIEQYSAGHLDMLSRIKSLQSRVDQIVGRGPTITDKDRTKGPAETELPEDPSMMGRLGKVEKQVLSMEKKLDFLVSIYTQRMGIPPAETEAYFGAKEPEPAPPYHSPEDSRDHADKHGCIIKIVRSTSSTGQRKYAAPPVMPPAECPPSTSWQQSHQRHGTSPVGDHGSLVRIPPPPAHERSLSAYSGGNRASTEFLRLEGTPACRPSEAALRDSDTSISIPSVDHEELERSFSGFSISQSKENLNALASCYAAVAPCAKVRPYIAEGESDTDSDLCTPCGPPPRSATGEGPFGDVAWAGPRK
`COc1cccc(C(=O)NNC(=O)C(=O)Nc2cccc3ccccc23)c1`: the activity change, less the hit threshold is 59.7% (active).
In the case of `O=C(NC(=S)Nc1cccc(Cl)c1N1CCOCC1)c1cccs1` it was -17%; in that of `Cc1ccc(C(=O)NC(=S)N(C)Cc2ccccc2)cc1`, 7.1% (active).
With `Cc1ccc(C(C)C)c(OCc2n[nH]c(=S)o2)c1`, the activity change, less the hit threshold was 10.8% (active).
The result for `COCC(=O)Nc1cc(C)cn(Cc2c(F)cccc2Cl)c1=O` reads -15.1%.
Turning to `COc1ccc(/C=C2/S/C(=N/N=C3\CC4CCC3(C)C4(C)C)NC2=O)cc1` (centres undefined), the activity change, less the hit threshold was -9.1%.
The result for `COc1cccc(C(=O)NNC(=O)C(=O)Nc2ccc(C)cc2)c1` reads 78.3% (active); that for `Cc1ccsc1/C=N/NC(=O)CNC(=O)c1ccccc1`, -13.4%; that for `COc1cc(NC(=O)c2ccccc2OCc2ccccc2)cc(OC)c1OC`, -26.8%.
In the case of `COc1ccc(Cl)cc1C(=O)Nc1cccnc1Cl` it was -15.9%; in that of `C/C(=N\NC(=O)c1ccoc1C)c1cccc2ccccc12`, 55% (active); in that of `O=S(=O)(NCc1ccc(Cl)cc1Cl)c1ccc(N2CCOCC2)nc1`, -15%.
In the case of `CC(=O)c1c(NC(=O)c2ccccc2)[nH]c(-c2ccccc2)nc1=S`, the activity change, less the hit threshold was 7% (active).
The result for `Cc1ccc2[nH]cc(CCNC(=O)/C=C/c3ccco3)c2c1` reads -22.5%; that for `CCOC(=O)C1CCN(S(=O)(=O)c2cccc3nonc23)CC1`, -11.1%.
The result for `Nc1nc2n(n1)C(=O)CC(c1ccc(Cl)cc1)N2` (centres undefined) reads -10.5%; that for `CC(C)(C)NC(=O)C(=O)NNC(=O)c1ccccc1`, -9.7%; that for `CSc1ccc(/C=N/NC(=O)c2cccs2)cc1`, -22.9%.
Turning to `CCOC(=O)c1sc(NC(=S)NC(=O)c2ccc(OC)cc2)nc1C`, the activity change, less the hit threshold was -10.9%.
As to `COc1ccc(-n2c(SCc3ccccn3)nc3c(c2=O)SCC3)cc1OC`, the activity change, less the hit threshold is -2.7%.
Consider `S=c1[nH]cnc2scc(-c3ccc(Cl)cc3)c12`, for which the activity change, less the hit threshold was 18.2% (active).
The result for `O=C(CCc1ccccc1)Nc1nccs1` reads -23.4%; that for `C/C(=C\C(=O)c1ccccc1)NNC(=O)c1ccc(Cl)cc1`, -3.2%.
In the case of `COc1ccc(C)cc1S(=O)(=O)NC1CCCCC1` it was -6.4%; in that of `CCOC(=S)NC(=O)c1sc2ccccc2c1Cl`, 51.3% (active).
In the case of `Cc1ccc(C(=O)CC(=O)c2cc(Cl)ccc2O)cc1` it was -19.3%.
For the compound `COc1ccccc1C1C(C(=O)c2ccc(C)o2)=C(O)C(=O)N1c1cc(C)on1` (centres undefined), the activity change, less the hit threshold is -9.3%.
As for `CCCCCN(C(=O)CCC(=O)OCC(=O)N(C)C1CCCCC1)c1c(N)n(CCCC)c(=O)[nH]c1=O`, the activity change, less the hit threshold was -22.7%.
`O=C(c1ccco1)N(c1ccccn1)c1ccccn1`: the activity change, less the hit threshold was -21.4%.
As for `COc1ccc(-c2c(C#N)c(SCC(=O)c3cc4ccccc4oc3=O)nc(C)c2C(=O)Nc2ccccc2)cc1`, the activity change, less the hit threshold is -11.8%.
`Clc1cccc(-c2ccc(C=Nc3ccc(N4CCOCC4)cc3)o2)c1Cl`: the activity change, less the hit threshold is -8.8%.
In the case of `COc1cccc(/C=C2/C(=O)NN(c3ccc(C)c(C)c3)C2=O)c1`, the activity change, less the hit threshold was -18%.
The result for `O=c1c2cc(Br)ccc2nc(-c2ccccc2)n1O` reads 36.9% (active); that for `Cc1cc(=O)[nH]c(=S)n1-c1ccccc1`, -31%; that for `CCOC(=O)N1CCN(C(=O)CSc2nnc(-c3ccccc3OC)o2)CC1`, -10.3%.
The result for `O=C1c2cccc3cccc(c23)C(=O)C1(O)O` reads -5.4%; that for `Cn1c(=O)c2sc3c(c2n(CC(=O)Nc2ccccc2)c1=O)COC(C)(C)C3`, -11.1%; that for `O=[N+]([O-])c1ccc(Nc2ccc(Cl)cc2)nc1`, 3.5% (active).
The result for `C=CCN(CC=C)C(=S)NC(=O)Cc1cccc2ccccc12` reads 3.6% (active).
On to `CC(C)NC(=S)NNc1nc2ccccc2s1`, for which the activity change, less the hit threshold was -19.4%.
The result for `COc1cc(C(=O)Nc2ccc(O)cc2C(=O)O)ccc1OC(C)=O` reads -10.8%; that for `Cc1ccc(C(C(=O)NC(C)(C)C)N(Cc2cccnc2)C(=O)C(=O)NC2CCCCC2)o1` (centres undefined), -14.6%; that for `CC(C)(C)c1ccc(C(=O)NC(=S)N2CCCC2)cc1`, -7.6%.
In the case of `CCCN(CCC)C(=S)NC(=O)c1ccc(Cl)cc1Cl` it was 55% (active); in that of `O=c1[nH]c2ccc(S(=O)(=O)NCc3ccccc3)cc2[nH]1`, -14%; in that of `COc1cccc(OCC(=O)NNC(=O)C(=O)Nc2ccc(OC)cc2OC)c1`, 15.4% (active).
The result for `CCc1noc(C)c1C(=O)N1CCCC(N2CCN(c3ccccc3F)CC2)C1` (centres undefined) reads -14.7%; that for `Cc1ccc(-n2c(=O)c3cc4c(=O)n(-c5ccc(C)c(C)c5)c(=O)c4c(C(=O)c4ccc(C(=O)O)cc4)c3c2=O)cc1C`, -9.5%; that for `O=C(O)c1ccccc1P(=O)(c1ccccc1)c1ccccc1`, -16.8%.
Turning to `CCOC(=O)C(=CNc1cccc(C)n1)C(=O)OCC`, the activity change, less the hit threshold is -11.8%.
For `COc1cc(NC(=O)c2ccc3c(c2)OCO3)ccc1NC(=O)c1cccs1`, the activity change, less the hit threshold is -18.6%.
The result for `Cc1ccccc1OC(=O)n1c(=S)oc2cc(Cl)ccc21` reads 9.7% (active); that for `Cc1ccc2nc(NC(=S)NC(=O)c3cccs3)sc2c1`, 5.5% (active).
As for `CCOC(=O)C1CCN(C(=O)COC(=O)c2nn(C)c(=O)c3ccccc23)CC1`, the activity change, less the hit threshold is -21%.
For the compound `CCOc1ccc(-c2c(=O)n(O)c3ccccc3[n+]2[O-])cc1`, the activity change, less the hit threshold is 52% (active).
The result for `Cc1cc(=O)[nH]c(SCC(=O)NC2CCCCC2)n1` reads -14.4%.
The result for `Cc1nn(-c2ccc(Cl)nn2)c(=O)c2ccccc12` reads -19.3%; that for `COc1ccccc1NC(=O)Cc1nnc(SCC(=O)Nc2nccs2)n1C`, -13.3%.
As to `COc1cc(OC)cc(C(=O)NC(=S)N(Cc2ccccc2)C(C)C)c1`, the activity change, less the hit threshold is 31.3% (active).
The result for `Cc1cc(C)c(-c2cc(NC(=O)COC(=O)c3ccc(NC(=O)CC#N)cc3)n(-c3ccccc3)n2)cc1C` reads -22.1%; that for `Cc1c(C)c2ccc(OCC(=O)N[C@@H](Cc3ccccc3)C(=O)O)cc2oc1=O`, -10%; that for `Fc1cccc(/C=N/Nc2ccc3ccccc3n2)c1`, -17.9%.
In the case of `CCc1cc2cc(C)cc(C)c2[nH]c1=S` it was 2.1% (active); in that of `Cc1csc(NC(=O)c2cc3c(s2)CCCC3)n1`, 17.9% (active); in that of `CCN(CC)C(=O)CN1C(=O)c2cccc3cccc(c23)C1=O`, -24.8%.
In the case of `CN1CCN(C(=S)NC(=O)c2ccc(C(C)(C)C)cc2)CC1` it was -16.2%.
Turning to `Cc1nnc2ccc(-c3cccc(NC(=O)c4ccc(Cl)nc4)c3)nn12`, the activity change, less the hit threshold is -16.1%.
The result for `S=c1[nH]c2cc(Cl)ccc2s1` reads 106% (active).
In the case of `O=C(NC1CCCC1)C(c1ccncc1)N(C(=O)Cn1nnc(-c2ccccc2F)n1)c1cccc(F)c1` (centres undefined) it was -18%.
For the compound `Cc1ccc(NC(=O)c2ccc(NC3=NC4CS(=O)(=O)CC4S3)cc2)cc1` (centres undefined), the activity change, less the hit threshold was -20.8%.
The result for `Cc1cc(C(=O)N/N=C/c2ccc(O)c([N+](=O)[O-])c2)n[nH]1` reads -19.6%; that for `Nn1c(SCC(=O)Nc2ccc(OC(F)F)cc2)nnc1-c1ccco1`, -14.7%; that for `Cc1ccc(Nc2nc(C)cs2)cc1`, -9.5%.
The result for `CC1(C)CC2(CCO1)C(Nc1ccccc1)=NC(=S)N2CC(N)=O` (centres undefined) reads -15.8%; that for `Cc1cc(C)nc(SCc2nnc(SCC(=O)Nc3nc(-c4ccccc4)cs3)n2-c2ccccc2)n1`, -11%; that for `CCCc1nc(SCC(=O)Nc2cc(C)on2)c2ccccc2n1`, -19.7%.
In the case of `Fc1cccc(C2NN=C(c3ccccc3)S2)c1` (centres undefined), the activity change, less the hit threshold was -7.2%.
The result for `Cc1ccc(NC(=O)CN2C(=O)N/C(=C/c3ccccc3OCc3cccc(C(=O)O)c3)C2=O)cc1` reads -18.7%; that for `S=c1nc(C2CCCCC2)[nH]c2ccccc12`, 4.1% (active); that for `COC(=O)c1sccc1NC(=O)CSc1ccccc1NS(=O)(=O)c1cc(Cl)ccc1Cl`, -17%.
As to `Cc1cccc(C(=O)NNC(=S)NC(=O)c2ccccc2)c1`, the activity change, less the hit threshold was -4.5%.
For the compound `COc1ccc2nc(NC(=S)NC(=O)c3ccco3)sc2c1`, the activity change, less the hit threshold was 27.9% (active).
Turning to `Cc1cc(C(F)(F)F)c2sc(N)nc2n1`, the activity change, less the hit threshold is -4.4%.
In the case of `CCOCCCn1c(=S)[nH]c2cc(C(=O)NCCOC)ccc2c1=O` it was -10.4%; in that of `CCOC(=O)C1CCCCN1Cc1ccc(F)cc1` (centres undefined), 4.5% (active); in that of `O=C(NNC(=S)NC(=O)c1sc2ccccc2c1Cl)c1ccc(Cl)cc1`, 11.1% (active).
In the case of `O=C(COc1ccc(Cl)cc1Cl)NC(=S)N1CCCc2ccccc21` it was -13.8%.
Consider `Cc1cccc(NC(=O)CN2C(=O)S/C(=C\c3ccc(-c4cccc(C(=O)O)c4C)o3)C2=O)c1`, for which the activity change, less the hit threshold is -15.3%.
`COc1ccc(-c2ccc(/C=N/NC(=O)c3cccnc3)o2)c([N+](=O)[O-])c1`: the activity change, less the hit threshold is -11.4%.
In the case of `CCN1C(=O)[C@H]2[C@@H](c3ccc(-c4ccc(OC)cc4)cc3)N[C@@](C)(C(=O)OC)[C@H]2C1=O` it was -17.6%.
In the case of `Cc1ccc(/C=C/C(=O)c2ccccc(=O)c2O)c(C)c1` it was 40.1% (active).
In the case of `Cc1cc(C)c(Cn2c3ccccc3c3cnn(CC(=O)NCc4ccccn4)c(=O)c32)c(C)c1`, the activity change, less the hit threshold was -12.3%.
In the case of `Cc1ccc(N=Cc2cc(Br)cc(Cl)c2O)cc1`, the activity change, less the hit threshold was 5.8% (active).
In the case of `Cc1ccc(/C=N/Nc2ccc(C(=O)O)cc2)o1` it was -9.1%; in that of `C[n+]1ccccc1COc1ccc(C(C)(C)C)cc1`, -21.7%; in that of `Nc1nc2c(s1)CCc1c-2cnn1-c1ccccc1`, -29.6%.
Turning to `COc1ccc(CN2CCn3ncc(C(=O)Nc4ccccc4)c3C2=O)cc1`, the activity change, less the hit threshold was -13.1%.
With `O=C(O)C/C(=C\c1cc(Br)cs1)c1nc2ccccc2o1`, the activity change, less the hit threshold was -8.4%.
On to `COC(=O)c1c(NC(=O)C2CC=CCC2C(=O)O)sc(C)c1C` (centres undefined), for which the activity change, less the hit threshold is -12.3%.
